According to PubChem BioAssay (Tox21):
Values without a mark were called inactive. Records with an inconclusive call do not appear. Entries that show only a call come without a potency. Activity calls are given as the source filed them. Unless noted, calls follow the shape of the full dose curve.

Assays:
[1] = target: Acetylcholinesterase (Homo sapiens) (UniProt P22303); assay: Acetylcholinesterase (AChE) small molecule antagonists: enzyme-based qHTS assay (AID 1347397); settings: Potency: AChE enzyme activity inhibition; outcome: AChE enzyme activity inhibition; also: nearly all actives have a fitted effect of over 55% in size
How it was run: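 Recombinant human AChE, dispensed at 50 mU/mL, was preincubated with Tox21 10K compounds or DMSO vehicle for 30 min at room temperature. DTNB plus acetylthiocholine was then added, and thiocholine was measured colorimetrically after a further 10 min.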

[2] = target: Acetylcholinesterase (Homo sapiens) (UniProt P22303); assay: Acetylcholinesterase (AChE) small molecule antagonists: fluorescence cell-based qHTS assay (AID 1347398); settings: Potency: AChE activity; outcome: AChE activity; also: nearly all actives have a fitted effect of over 50% in size
How it was run: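 Human SH-SY5Y cells were plated overnight at 37 C, exposed to compound for 30 min at 37 C, 5% CO2, then given acetylthiocholine plus Thiolite Green for 40 min at room temperature; thiocholine fluorescence (Ex/Em 490/520 nm) reports endogenous AChE activity.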

[3] = target: Acetylcholinesterase (Homo sapiens) (UniProt P22303); assay: Acetylcholinesterase (AChE) small molecule antagonists: enzyme-based qHTS assay with human liver microsomes (AID 1347399); settings: Potency: qHTS inhibition; outcome: qHTS inhibition; also: nearly all actives have a fitted effect of over 60% in size
How it was run: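 Recombinant human AChE (50 mU/mL in the enzyme mix) and human liver microsomes (0.25 mg/mL final) were preincubated with compound and NADPH (0.25 mg/mL final) for 30 min at 37 C. Acetylthiocholine/DTNB was then added; thiocholine was read colorimetrically after 10 min at room temperature.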

[4] = qHTS assay for small molecules that induce genotoxicity in human embryonic kidney cells expressing luciferase-tagged ATAD5 (AID 651632; active = well fitted curve in the direction sought with a large enough effect in the repeat runs; an effect the other way counts as inactive or inconclusive; also: nearly all actives have a fitted effect of over 15% in size)
How it was run: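 Luminescent reporter readout, HEK293T ATAD5-luc line: 16 hr drug exposure (37C, 5% CO2) followed by Amplite, 30 min RT.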

[5] = qHTS assay for small molecule disruptors of the mitochondrial membrane potential - cell viability (AID 720634);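 also: human HepG2 liver cancer cells; series mostly up to about 83 µM; nearly all actives have a fitted effect of over 20% in size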
How it was run: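 HepG2, 1 hr compound, 37 C. ATP luminescence via CellTiter-Glo, 30 min RT, same well as m-MPI.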

[6] = qHTS assay to test for compound auto fluorescence at 590 nm (red) in HepG2 cells (AID 720674; active = well fitted curve in the direction sought with a large enough effect in the repeat runs; an effect the other way counts as inactive or inconclusive)
How it was run: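 Rose Bengal sodium served as the red fluorophore standard. HepG2 monolayers (overnight attachment, MEM with 10% FBS) were exposed to test compounds for 1 hr at 37 C and read at Ex 540/Em 590 nm.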

[7] = qHTS assay to test for compound auto fluorescence at 460 nm (blue) in HEK293 cells (AID 720678; active = well fitted curve in the direction sought with a large enough effect in the repeat runs; an effect the other way counts as inactive or inconclusive)
How it was run: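 HEK293, 2,000 cells/well, 10% dialyzed FBS; attach 4-5 hr 37C; pin compound or DMSO; o/n 37C/5% CO2; fluorescence 405/460 nm; triamterene-equivalent units.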

[8] = qHTS assay to test for compound auto fluorescence at 590 nm (red) in HEK293 cells (AID 720679; active = well fitted curve in the direction sought with a large enough effect in the repeat runs; an effect the other way counts as inactive or inconclusive)
How it was run: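 Intensity at 540nm excitation and 590nm emission is reported as Rose Bengal sodium-equivalent autofluorescence. Measurements followed overnight exposure (37C, 5% CO2) of HEK293 cells, 2,000 per well, to 23 nL compound.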

[9] = qHTS assay to test for compound auto fluorescence at 535 nm (green) in HEK293 cells (AID 720680; active = well fitted curve in the direction sought with a large enough effect in the repeat runs; an effect the other way counts as inactive or inconclusive)
[10] = qHTS assay to test for compound auto fluorescence at 535 nm (green) in HEK293 cell free culture (AID 720682; active = well fitted curve in the direction sought with a large enough effect in the repeat runs; an effect the other way counts as inactive or inconclusive)
How it was run: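 No cells present: wells hold DMEM supplemented with 10% FBS, into which compound or vehicle is pinned. Green emission is then recorded (485 nm excitation, 535 nm emission) and scaled to fluorescein.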

[11] = qHTS assay to test for compound auto fluorescence at 590 nm (red) in HEK293 cell free culture (AID 720683; active = well fitted curve in the direction sought with a large enough effect in the repeat runs; an effect the other way counts as inactive or inconclusive)
How it was run: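 Tox21 10K library compounds were pinned into cell-free DMEM with 10% FBS and fluorescence was read at excitation 540 nm. Activity is expressed as Rose Bengal sodium equivalency.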

[12] = qHTS assay to test for compound auto fluorescence at 460 nm (blue) in HepG2 cell free culture (AID 720685; active = well fitted curve in the direction sought with a large enough effect in the repeat runs; an effect the other way counts as inactive or inconclusive)
How it was run: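 Compound (23 nL) or DMSO pinned into cell-free MEM with 10% FBS; blue fluorescence read at 405/460 nm excitation/emission, expressed as auto-fluorescence equivalency to triamterene.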

[13] = qHTS assay to test for compound auto fluorescence at 460 nm (blue) in HepG2 cells (AID 720687; active = well fitted curve in the direction sought with a large enough effect in the repeat runs; an effect the other way counts as inactive or inconclusive)
How it was run: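 Cells (2,000/well in MEM with 10% FBS) attached overnight at 37 C, then were exposed to compound or DMSO for 1 hr at 37 C, 5% CO2. Fluorescence read at Ex/Em 405/460 nm, expressed as triamterene-equivalent signal.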

[14] = qHTS assay to identify small molecule antagonists of the glucocorticoid receptor (GR) signaling pathway - cell viability counter screen (AID 720693; active = well fitted curve in the direction sought with a large enough effect in the repeat runs; an effect the other way counts as inactive or inconclusive; also: nearly all actives have a fitted effect of over 55% in size)
[15] = qHTS assay for identifying genotoxic compounds that show differential cytotoxicity against isogenic chicken DT40 cell lines with known DNA damage response pathways - Rad54/Ku70 mutant cell line (AID 743015; active = well fitted curve in the direction sought with a large enough effect in the repeat runs; an effect the other way counts as inactive or inconclusive; also: potency is read from the fitted curve at half-maximal effect; nearly all actives have a fitted effect of over 60% in size)
[16] = qHTS assay to identify small molecule antagonists of the androgen receptor (AR) signaling pathway using the MDA cell line - cell viability counter screen (AID 743041; active = well fitted curve in the direction sought with a large enough effect in the repeat runs; an effect the other way counts as inactive or inconclusive; also: potency is read from the fitted curve at half-maximal effect; nearly all actives have a fitted effect of over 45% in size)
How it was run: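 MDA-kb2 AR-luc human breast carcinoma cells (MMTV-luciferase, AR/GR responsive) were treated with compounds plus R1881 agonist for 16 h at 37 °C. Viability was read as CellTiter-Fluor fluorescence in the same wells as the reporter assay.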

[17] = qHTS assay to identify small molecule antagonists of the thyroid receptor (TR) signaling pathway - cell viability counter screen (AID 743064; active = well fitted curve in the direction sought with a large enough effect in the repeat runs; an effect the other way counts as inactive or inconclusive; also: potency is read from the fitted curve at half-maximal effect; nearly all actives have a fitted effect of over 50% in size)
How it was run: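 Rat GH3 pituitary tumor cells stably expressing two TR response elements driving luciferase were plated, rested 4 h, then dosed with library compounds and T3 (1 nM final). After 23.5 h at 37 °C, CellTiter-Fluor was added for 30 min and fluorescence recorded.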

[18] = target: Estrogen receptor (Homo sapiens) (UniProt P03372); assay: qHTS assay to identify small molecule antagonists of the estrogen receptor alpha (ER-alpha) signaling pathway (AID 743069; active = well fitted curve in the direction sought with a large enough effect in the signal ratio in the repeat runs, not every such curve was filed as active; the % refers to the signal ratio; also: potency is read from the fitted curve at half-maximal effect)
How it was run: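 HEK293 cells stably carrying an ER-alpha-UAS-bla beta-lactamase reporter were pre-cultured overnight in 2% charcoal-stripped FBS medium. Test compounds in DMSO were added together with 17beta-estradiol for 18 hr at 37C. Read-out was fluorescence after 2 hr with LiveBLAzer B/G FRET substrate at room temperature.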

[19] = qHTS assay to identify small molecule antagonists of the estrogen receptor alpha (ER-alpha) signaling pathway - cell viability counter screen (AID 743074); also: nearly all actives have a fitted effect of over 45% in size
[20] = target: Estrogen receptor (Homo sapiens) (UniProt P03372); assay: qHTS assay to identify small molecule agonists of the estrogen receptor alpha (ER-alpha) signaling pathway (AID 743075)
[21] = qHTS assay to identify small molecule antagonists of the estrogen receptor alpha (ER-alpha) signaling pathway using the BG1 cell line - cell viability counter screen (AID 743081; active = well fitted curve in the direction sought with a large enough effect in the repeat runs; an effect the other way counts as inactive or inconclusive;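 also: compound given together with 17beta-estradiol as the ER stimulus; series mostly up to about 70 µM; nearly all actives have a fitted effect of over 45% in size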)
[22] = qHTS assay to identify aromatase inhibitors - cell viability counter screen (AID 743084; active = well fitted curve in the direction sought with a large enough effect in the repeat runs; an effect the other way counts as inactive or inconclusive;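 also: cells stimulated with testosterone during compound exposure; nearly all actives have a fitted effect of over 55% in size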)
[23] = target: Aryl hydrocarbon receptor (Homo sapiens) (UniProt P35869); assay: qHTS assay to identify small molecule that activate the aryl hydrocarbon receptor (AhR) signaling pathway (AID 743085; active = well fitted curve in the direction sought with a large enough effect in the repeat runs; an effect the other way counts as inactive or inconclusive;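 also: HG2L7.5c1 human HepG2 liver cells with stably integrated DRE-driven firefly reporter; series mostly up to about 70 µM; nearly all actives have a fitted effect of over 15% in size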)
How it was run: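 Compounds were tested in HepG2 hepatocellular carcinoma cells harbouring a stably integrated luciferase gene under control of 20 DREs. Increased reporter signal after 24 h treatment at 37C was taken as AhR activation.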

[24] = qHTS assay to identify small molecule that activate the aryl hydrocarbon receptor (AhR) signaling pathway - cell viability counter screen (AID 743086; active = well fitted curve in the direction sought with a large enough effect in the repeat runs; an effect the other way counts as inactive or inconclusive;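 also: HepG2 liver cells carrying the AhR DRE luciferase reporter; series mostly up to about 70 µM; nearly all actives have a fitted effect of over 45% in size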)
How it was run: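 HepG2-AhR-luc (HG2L7.5c1) cells, 4000/well, were preincubated 5 h at 37C, exposed to compound in qHTS format for 24 hr at 37C, then given CellTiter-Fluor for 30 min; viability was read as fluorescence in the reporter wells.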

Sequence of Acetylcholinesterase (Homo sapiens) (P22303 whole entry, looked up): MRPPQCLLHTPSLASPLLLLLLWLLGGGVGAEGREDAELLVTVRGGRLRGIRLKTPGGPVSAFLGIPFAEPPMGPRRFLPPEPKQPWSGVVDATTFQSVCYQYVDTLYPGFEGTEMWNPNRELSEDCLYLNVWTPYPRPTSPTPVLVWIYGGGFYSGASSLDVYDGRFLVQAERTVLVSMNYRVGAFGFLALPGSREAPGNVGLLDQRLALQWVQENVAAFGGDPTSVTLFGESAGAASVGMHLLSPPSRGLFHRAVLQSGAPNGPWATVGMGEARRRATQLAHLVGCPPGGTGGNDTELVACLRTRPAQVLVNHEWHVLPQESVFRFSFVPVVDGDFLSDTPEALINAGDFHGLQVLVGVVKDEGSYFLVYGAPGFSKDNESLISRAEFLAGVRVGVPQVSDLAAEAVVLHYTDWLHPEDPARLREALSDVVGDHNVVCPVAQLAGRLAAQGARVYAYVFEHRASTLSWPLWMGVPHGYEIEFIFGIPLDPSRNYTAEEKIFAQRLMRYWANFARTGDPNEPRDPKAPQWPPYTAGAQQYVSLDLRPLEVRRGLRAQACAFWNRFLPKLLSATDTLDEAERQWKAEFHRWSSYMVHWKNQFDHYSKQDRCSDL
Sequence of Estrogen receptor (Homo sapiens) (P03372 whole entry, looked up): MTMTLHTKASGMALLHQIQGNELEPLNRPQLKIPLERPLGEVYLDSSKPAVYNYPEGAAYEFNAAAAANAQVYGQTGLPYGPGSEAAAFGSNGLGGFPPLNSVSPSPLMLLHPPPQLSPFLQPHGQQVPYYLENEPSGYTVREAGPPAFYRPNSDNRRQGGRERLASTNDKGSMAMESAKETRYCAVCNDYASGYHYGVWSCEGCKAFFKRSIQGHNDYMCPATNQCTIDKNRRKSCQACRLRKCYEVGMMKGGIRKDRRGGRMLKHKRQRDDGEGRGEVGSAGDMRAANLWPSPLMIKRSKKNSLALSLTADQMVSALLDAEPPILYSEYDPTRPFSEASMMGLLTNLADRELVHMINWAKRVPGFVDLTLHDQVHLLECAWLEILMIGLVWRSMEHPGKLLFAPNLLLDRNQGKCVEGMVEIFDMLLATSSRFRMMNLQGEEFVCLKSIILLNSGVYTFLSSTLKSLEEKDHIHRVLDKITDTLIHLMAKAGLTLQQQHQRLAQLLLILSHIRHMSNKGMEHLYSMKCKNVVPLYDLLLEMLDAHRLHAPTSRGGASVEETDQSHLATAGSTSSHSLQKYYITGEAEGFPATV
Sequence of Aryl hydrocarbon receptor (Homo sapiens) (P35869 whole entry, looked up): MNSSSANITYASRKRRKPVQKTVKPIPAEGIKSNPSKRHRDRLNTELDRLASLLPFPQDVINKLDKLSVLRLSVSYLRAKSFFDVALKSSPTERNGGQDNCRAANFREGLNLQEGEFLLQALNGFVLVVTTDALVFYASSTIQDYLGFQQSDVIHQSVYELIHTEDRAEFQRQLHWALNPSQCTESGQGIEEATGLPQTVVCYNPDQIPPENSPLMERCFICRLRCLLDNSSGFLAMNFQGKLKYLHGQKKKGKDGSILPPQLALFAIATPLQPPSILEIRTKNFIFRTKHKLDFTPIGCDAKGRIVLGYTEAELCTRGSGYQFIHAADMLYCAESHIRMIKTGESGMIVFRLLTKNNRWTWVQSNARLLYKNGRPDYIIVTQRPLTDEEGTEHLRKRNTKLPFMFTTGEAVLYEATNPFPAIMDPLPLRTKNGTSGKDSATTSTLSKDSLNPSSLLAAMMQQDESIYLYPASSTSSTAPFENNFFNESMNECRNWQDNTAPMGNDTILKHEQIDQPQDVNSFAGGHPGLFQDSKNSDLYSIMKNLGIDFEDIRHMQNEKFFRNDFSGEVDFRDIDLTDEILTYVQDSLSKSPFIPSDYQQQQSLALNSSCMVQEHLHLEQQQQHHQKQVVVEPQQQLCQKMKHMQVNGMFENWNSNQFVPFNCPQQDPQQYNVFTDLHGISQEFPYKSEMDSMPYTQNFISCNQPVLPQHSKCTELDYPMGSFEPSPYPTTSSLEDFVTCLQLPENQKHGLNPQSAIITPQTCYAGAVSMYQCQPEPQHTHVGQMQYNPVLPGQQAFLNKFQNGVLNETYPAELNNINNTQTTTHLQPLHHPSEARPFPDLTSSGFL

CC(C(=O)O)c1cccc(Oc2ccccc2)c1 (centres undefined)
Potency [1]: inactive | Potency [2]: inactive | Potency [3]: inactive

Cc1ccccc1S(=O)(=O)O
Potency [1]: inactive | Potency [2]: inactive | Potency [3]: inactive

CC(C)=CCCC(C)CC(=O)O (centres undefined)
Potency [1]: inactive | Potency [2]: inactive | Potency [3]: inactive

CN1Cc2c(N)cccc2C(c2ccccc2)C1 (centres undefined)
Potency [1]: inactive | Potency [2]: inactive | Potency [3]: inactive

CCOB(OCC)OCC
Potency [1]: inactive | Potency [2]: inactive | Potency [3]: inactive

O.O.O.O=C([O-])C(O)C(O)C(=O)[O-].O=C([O-])C(O)C(O)C(=O)[O-].[K+].[K+].[Sb].[Sb] (centres undefined)
Potency [4]: inactive | Potency [5]: inactive | outcome [6]: inactive | Potency [7]: inactive | outcome [8]: inactive | Potency [9]: inactive | Potency [10]: inactive | outcome [11]: inactive | Potency [12]: inactive | Potency [13]: inactive | Potency [14]: inactive | Potency [15]: 11.9 µM (active) | Potency [16]: 18.8 µM (active) | Potency [17]: 29.8 µM (active) | Potency [18]: 19 µM [inhibitor] (active) | Potency [19]: inactive | Potency [20]: inactive | Potency [21]: inactive | Potency [22]: inactive | Potency [23]: inactive | Potency [24]: inactive

CN(C)Cc1ccccc1
Potency [1]: inactive | Potency [2]: inactive | Potency [3]: inactive
